C8 TRAIL sens – caspase-8 TRAIL sensitization. NB7+C8 cells + TRAIL, ATPlite viability luminescence. inhibition (viability loss, TRAIL sensitization), % at 10 µM. 360,000 compounds, 1% hits. AID 624354;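 active = compounds causing at least 50% loss of cell viability in the single-dose screen, relative to plate controls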
TROY signal inh – inhibitors of TROY-dependent NF-kB signaling. AID 1347056. inhibition, % at 10 µM. 360,000 compounds, 0.98% hits. Q293 LMP1-TROYcd NF-kB luciferase reporter, 4 h;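 active = compounds whose plate-normalised and pattern-corrected inhibition of the luciferase reporter signal at the single screening dose is 50% or more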
HIF-2a inh – blocks HIF-2a reporter activity | 786-0 RCC cells HIF-2a reporter, luciferase luminescence, overnight | inhibition, % at 18.8 µM | 360,000 compounds, 0.72% hits | AID 624352;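 active = inhibition of the luminescence signal of 40% or more relative to plate controls, in a single-dose primary screen at 18.75 µM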
HSP90 inh – inhibitors of HSP90 luciferase refolding in rabbit reticulocyte lysate | 290,000 compounds, 0.91% hits | luciferase refolding luminescence, 3 h | inhibition, % at 5.6 µM;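 active = inhibition above the screen-wide mean plus 3 SD, computed separately per campaign, cut at about 16% in these data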;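 note: 0% = DMSO wells and 100% = 60 µM geldanamycin wells; inhibitors lower the luminescence because luciferase stays unfolded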
TWEAK Fn14 block – TWEAK-Fn14 signaling inhibition | inhibition, % at 10 µM | AID 1159606 | 360,000 compounds, 2% hits | TWEAK-stimulated Fn14 reporter cells, luciferase luminescence, 8 h; in the data active = inhibition above about 50%
aSyn UTR inh – 5' untranslated region of α-synuclein, MLPCN primary screen | 300,000 compounds, 0.82% hits | inhibition, % (tested at 7.5 µM) | alpha-synuclein 5'UTR reporter, inhibitor activity; in the data active = inhibition above about 60%;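 note: H4 neuroglioblastoma cells stably carrying SNCA 5'UTR luciferase fusion; 0% = DMSO wells and 100% = positive control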
Starred values were filed as active, the others as inactive; . = not tested or not shown. Rows were chosen to be rich in hits. Some 3.9% of all compounds tested hit in one or more screens of this group.

SMILES | C8 TRAIL sens | TROY signal inh | HIF-2a inh | HSP90 inh | TWEAK Fn14 block | aSyn UTR inh
CCOc1ccccc1/C=N/Nc1ccnc(=O)[nH]1 | 1 | -39 | 6 | -1 | -10 | -10
CC(C)c1ccc(CC(=O)N2CCC2(C)C(=O)Nc2ccc3c(c2)OCCO3)cc1 (configuration not stated) | -5 | 45 | 26 | . | 51* | .
CCc1ccc(NCc2cc3c(C)nn(-c4ccccc4)c3[nH]c2=O)cc1 | -14 | 20 | -17 | 1 | 20 | -33
CC(=O)CSc1nc2cc3c(cc2cc1C#N)OCCO3 | 67* | 40 | -174 | -2 | 84* | 20
O=C1Nc2ccccc2N(C(=O)c2ccc3ccccc3c2)C1c1nc2ccccc2[nH]1 (configuration not stated) | 58* | -74 | -216 | . | 17 | .
COC(=O)C[C@H]1CC[C@H](NC(=O)Nc2ccccc2)[C@@H](CO)O1 | 6 | . | 2 | . | . | .
CCOC(=O)c1cc(-c2csc(-c3cccc(Cl)c3)n2)on1 | -13 | -6 | 10 | 3 | 1 | .
COc1ccc(CCNC(=O)C2COc3ccccc3O2)cc1OC (configuration not stated) | 12 | 12 | 4 | . | 93* | .
